Results: PubChem BioAssay (NCI)
“And” between values parts separate entries of the source, which are not always exact repeats. Equal entries are not always repeated. This is part of a sample that, as a whole, favours compounds with a hit. Of some 83,000 tested, about 20% had one in any assay.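 48-hour exposure, single concentration, 96-well plates; percent growth endpoint where 0 means no net growth. Active: below 10.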 A number with no mark means an inactive call. The source made the active and inactive calls.

These compounds were tested on MDA-MB-468 breast (assay: NCI-60 one-dose screen, 48 h (100 = growth as untreated, 0 = no growth, -100 = all killed)). Details: 10 µM unless noted.

Row | Compound | growth
1 | Oc1c(I)cc(I)cc1CNCCN(Cc1ccccn1)Cc1ccccn1 | -61.2% (active)
2 | O=C1C(Nc2ccc(Cl)cc2)=C(I)C(=O)c2ncccc21 | -72.3% (active)
3 | N#C/C(=C\c1ccc(Br)cc1)n1nnc2cc(Cl)c(Cl)cc21 | -5.24% (active)
4 | CCCOS(=O)(=O)c1ccccc1 | 108%
5 | CCC(C)[C@@H]1NC(=O)[C@@H]2CCCN2C(=O)[C@H](Cc2ccccc2)NC(=O)[C@@H]2CCCN2C(=O)[C@H](Cc2ccccc2)NC(=O)[C@@H]2CCCN2C(=O)[C@H](Cc2ccccc2)NC1=O (stereo not given in full) | 116%
6 | CN(C)c1ccc(/C=N\NC(=O)c2ccc3nc(-c4ccc(Cl)cc4)[nH]c3c2)cc1 | 76.1%
7 | O=C(/C(=C/c1ccc([N+](=O)[O-])cc1)c1ccccc1)c1ccccc1 | 51.4%
8 | Cc1ccc(S(=O)(=O)N(C)CCCCCC(=O)O)cc1 | 108%
9 | CN(C)c1ccc(/C=C/c2nccc3ccccc23)cc1 | -1.08% (active)
10 | Cc1ccc(-c2onc3c(=O)[nH]nc(-c4ccccc4)c23)cc1 | 29.5%
11 | c1cncc(CNc2ccccc2-c2nnc(Nc3ccc4c(c3)OCCO4)o2)c1 | -0.422% (active)
12 | CCOC(=O)c1c(C)[nH]c(C(=O)CCC(=O)OC)c1C | 114%
13 | CC(C)C(=O)Cc1cnccn1 | 119%
14 | S=C(c1cccs1)N1CCN(c2cccc(Cl)c2)CC1 | 85.8%
15 | O=C(O)C1CSCN1 (stereo not given) | 114% and 95.5%
16 | O=C1OCC2=C1C(c1cccc(F)c1)c1cc3c(cc1N2CCO)OCCO3 (stereo not given) | -8.31% (active)
17 | CCNCCNc1cc(-c2cccc(C(F)(F)F)c2)c(C#N)c2nc3ccccc3n12 | -84.3% (active)
18 | CC(C)(C#N)N1CCN(c2ccccc2Cl)CC1 | 103%
19 | COc1ccc(/C=C2/C(=O)N=C3N2NC(c2ccccc2)=CN3c2ccccc2)cc1 | 88.9%
20 | CN1CCN(c2ccc(C(=O)/C=C/c3cc(F)cc(C(F)(F)F)c3)cc2)CC1 | 31.5%

Row | Compound | growth
21 | Cc1c(N(C)CS(=O)(=O)O)c(=O)n(-c2ccccc2)n1C | 106%
22 | O=C1N/C(=N\c2nnc(-c3ccc(O)cc3)s2)S/C1=C\c1ccccc1O | 99.4%
23 | O=C(CSc1nccc(Nc2ccc(S(=O)(=O)Nc3nccs3)cc2)n1)c1ccc(C(F)(F)F)cc1 | 97%
24 | COc1ccc(-c2cc(-c3ccccc3)nc(N3CCN(CCNc4ccnc5cc(Cl)ccc45)CC3)n2)cc1 | -54.7% (active)
25 | Cc1c(O)c(=O)ccn1C1CCC(CC2CCC(n3ccc(=O)c(O)c3C)CC2)CC1 (stereo not given) | 0.337% (active)
26 | CCSc1nnc2n(Cc3ccccc3)c(=O)c3c(C)c(C(N)=O)sc3n12 | 101%
27 | Cc1nc2sc(C(=O)Nc3cccc(Cl)c3C)c(N)c2cc1C(C)O (stereo not given) | 25.4%
28 | O=C1C(=O)c2c(ccc3ccccc23)-c2ccccc21 | -79.9% (active)
29 | COc1cc(/C=C/C(=O)c2cc(OC)c(OC)c(OC)c2)ccc1OCc1ccc(F)cc1 | 17.8%
30 | CC(C)c1ccc(NC(=O)Nc2ccc(NC(=O)c3ccccc3N)cc2)cc1 | 81.4%
31 | CO[C@H](C(=O)N[C@@H](CCCCNC(=O)OCc1ccccc1)C(=O)OC(C)(C)C)[C@@H]1Cc2cc3cc(OC4CC(OC5CC(O)C(O)C(C)O5)C(O)C(C)O4)c(C)c(O)c3c(O)c2C(=O)[C@H]1OC1CC(OC2CC(OC3CC(C)(O)C(O)C(C)O3)C(O)C(C)O2)C(O)C(C)O1 (stereo not given in full) | -37.5% (active)
32 | Cc1ccc(Cn2cc(COc3ccc4c5ccnc(C)c5n(CCCc5ccccc5)c4c3)nn2)cc1 | 99%
33 | C=CCn1c(SCC(=O)Nc2ccc(/C(C)=N\O)cc2)nnc1-c1cc(-c2ccccc2)nc2ccccc12 | 73%
34 | OC(c1ccc(F)c(C(F)(F)F)c1)c1cnccc1NC1CCCCC1 (stereo not given) | 9.9% (active)
35 | CNC1=C(Br)C(=O)c2c(C(=O)OC)c(C)nc(C)c2C1=O | 27.4%
36 | Cc1cc(CSc2ccccc2C(=O)N2CC=C(c3ccccc3)CC2)on1 | 94.2%
37 | CC1(C)OC2[C@@H](CNC(=O)NC(=O)NC(=O)CI)O[C@@H](n3cnc4c(NC(=O)Nc5ccccc5)ncnc43)[C@H]2O1 (stereo not given in full) | 64%
38 | Oc1ccc2ccccc2c1CN1CCOCC1 | 123%
39 | COc1cc2c(-c3cc4c(cc3CNCCc3ccc5c(c3)OCO5)OCO4)cccc2c(OC)c1O | -8.75% (active)
40 | CC(=O)CC(=O)SC1=NCCS1 | 124%
